Mito fusion yeast: mitochondrial division inhibition or fusion activation | S. cerevisiae fusion-defective mutant growth rescue, CellTiterGlo 48 h | Potency, µM (highest dose often 46.1 µM), for inactives: at the top dose growth rescue (activation), hits mostly activators | hit rate 0.23% among 320,000; also: % of control where 0% means no effect; nearly all actives have a fitted effect of over 45% in size
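Read-out: ATP-based luminescence (CellTiterGlo, 10 min ambient) reporting growth of fusion-defective ts yeast after 48 hours at 37C on glycerol/ethanol YPEG medium in the presence of compound.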
aSyn yeast inh: rescues yeast growth from alpha-synuclein toxicity. Yeast expressing alpha-synuclein, growth rescue, BacTiter-Glo, 24 h. Potency, µM (top dose mostly 46.1 µM), for inactives: top-dose growth rescue (activation), usual class: activators. hit rate 0.14% among 370,000; also: % of control where 0% means no effect; nearly all actives have a fitted effect of over 65% in size
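Screening used galactose-induced yeast with toxic alpha-synuclein levels, exposed to compound for 24 hr at 30 deg C. Cell growth, read with BacTiter-Glo luminescence, gave the measured signal.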
Glioma ERSR ind: ER stress response induction in glioma | hit rate 0.02% among 420,000 | Potency, µM, for inactives: top-dose activation, usual class: activators | U87-MG GRP78 promoter luciferase reporter, 16 h; also: series mostly up to about 76 µM; % of control where 0% means no effect; nearly all actives have a fitted effect of over 35% in size
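Stably transfected U87-MG glioma cells carrying a GRP78-based luciferase sensor; 16 h compound incubation. Luminescence end-point read 10 min after Bright-Glo addition at room temperature.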
TDP-43 yeast inh: inhibitors of TDP-43 toxicity in yeast; TDP-43 expressing yeast growth rescue, BacTiter-Glo, 24 h; Potency, µM (top dose mostly 46.1 µM), without a hit: at the highest dose growth rescue (activation), hits mostly activators; hit rate 1.8% among 410,000; also: % of control where 0% means no effect; nearly all actives have a fitted effect of over 50% in size
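Yeast cells expressing TDP-43 under galactose induction are exposed to compounds for 24 hr at 30 deg C. BacTiter-Glo luminescence measures growth, so protective compounds score as activators.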
Abeta rescue: restores growth of yeast expressing A-beta42 peptide | yeast expressing A-beta42, growth rescue, OD600, 48 h; response scale: 0% DMSO, 100% iron-clioquinol control | Potency, µM (highest dose often 46.1 µM), actives largely listed as activators | hit rate 0.063% among 410,000; also: nearly all actives have a fitted effect of over 55% in size
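Growth rescue measured by 600 nm absorbance after 48 h yeast culture at 30 C with compound. Values normalized between DMSO and an equimolar ferric chloride plus clioquinol control.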
A-T KAP1 phos: potential ataxia-telangiectasia treatment | F2112 A-T fibroblasts, KAP-1 phosphorylation AlphaLISA; neocarzinostatin DNA damage 30 min before lysis | Potency, µM (top dose mostly 57.5 µM), without a hit: at the highest dose activation, actives largely listed as activators | hit rate 0.19% among 320,000 | AID 485349; also: % of control where 0% means no effect; nearly all actives have a fitted effect of over 45% in size
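hTERT-immortalized A-T patient fibroblasts (F2112), 500 cells/well in OPTI-MEM, 1% FBS, got compounds for 60 min, then NCS for 30 min at 37C. Lysates were then assayed for phospho-KAP-1 by AlphaLISA (anti-pKAP1 donor, anti-KAP1 acceptor beads), 6 hr at 25C.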
Numbers without * were called inactive; i = inactive; ? = inconclusive; . = no result shown; [ ] = remark or other dose. Most compounds without a hit are left out; they make up all but 2.1% or so of the library. Calls follow the shape of the dose curve; as a rule, active = well fitted curve in the direction sought with a large enough effect; inconclusive = small, poorly fitted or top-dose-only effect, or another doubt; inactive = no such curve, though single readings can be large; an effect the other way counts as inactive or inconclusive. Potency is read from the fitted curve at half-maximal effect.

SMILES	Mito fusion yeast	aSyn yeast inh	Glioma ERSR ind	TDP-43 yeast inh	Abeta rescue	A-T KAP1 phos
Cc1ccccc1Sc1ncccc1[N+](=O)[O-]	.	3%	-3%	13µM*	i	.
Cc1sc2c(c1C)c(=O)n(CCc1ccccc1)c(=O)n2Cc1cccc(F)c1	.	.	.	-5%	i	.
CCOC(=O)c1sc2ccccc2c1S(=O)(=O)NCc1ccccc1OC	.	.	-8%	23%	i	.
O=C1CSC(=S)N1c1cccc(Br)c1	23%	1%	-1%	14µM*	i	7%
O=C(NC(=S)Nc1ccc(N2CCCCC2)c(Cl)c1)c1cccs1	.	-18%	-4%	35µM*	i	.
CC(C)Cn1c(N)c(C(=O)COC(=O)c2c(O)c(Cl)cc(Cl)c2Cl)c(=O)n(C)c1=O	22%	-15%	-2%	25µM*	i	-5%
COc1ccc(-n2ccnc(NCCc3ccc(S(N)(=O)=O)cc3)c2=O)cc1	.	.	-1%	21%	i	.
Nc1ncnc2c1ncn2[C@H]1CC[C@@H](CO)O1	-8%	-7%	-3%	13µM*	i	6%
COc1cc2c(cc1OC)CN(C(=O)c1ccco1)CC2	-3%	0%	0%	-9%	i	1%
COc1ccc(-c2coc3c(C(=O)Nc4cccc(C(C)=O)c4)cccc23)c(C)c1	.	-6%	-2%	7%	i	.
CCn1c(COc2ccc(Cl)cc2)nnc1SCc1ccc(C#N)cc1	3%	?	-7%	22%	i	1%
Cc1c(CCC(=O)N2CCC[C@H]2C(=O)O)c(=O)oc2cc3oc4c(c3cc12)CCCC4	7%	12%	-9%	20µM*	i	2%
COc1cccc(C(=O)/C=C/c2ccc(OCC#N)c(OC)c2)c1	2%	?	-8%	20µM*	i	22%
O=C1c2ccccc2C2N1CCCN2C(=O)c1sc2ccccc2c1Cl (configuration not stated)	.	12%	0%	18µM*	i	.
COC(=O)C1=C2c3[nH]c4ccccc4c3CCN2C(=O)CC1	.	10%	-4%	10µM*	i	.
CCc1nc2cc(C(=O)NC3CCS(=O)(=O)C3)cc(NC(=O)c3ccccc3OC)c2n1C (configuration not stated)	.	.	-2%	.	.	.
O=C(CSc1ccccc1)NCc1ccccc1	2%	0%	-1%	0%	i	8%
CN(C)CCCNc1cc(C(C)(C)C)nc2c(-c3ccc(Cl)cc3)cnn12	-22%	-25%	-15%	-13%	i	1%
Cc1ccc(-c2nnn(C(C)C(=O)N3c4ccccc4CCc4ccccc43)n2)cc1 (configuration not stated)	14µM*	-2%	3%	1%	i[9.22 µM]	10%
Cc1nc2cc(NS(=O)(=O)c3c(C)c(C)cc(C)c3C)ccc2s1	35µM*	?	-3%	?	i	5%
COc1cc(OC)cc(-c2sc3ccc(OC)cc3c2C#CC(C)(C)O)c1	16%	2%	-6%	11µM*	i	?
CCCC[C@@H]1Cc2[nH][nH]c(=O)c2[C@H](c2ccc(C(C)C)cc2)O1	.	-20%	.	20µM*	i	.
N/C(=N\OC(=O)c1ccc(Cl)cc1Cl)c1ccccc1	-4%	-45%	-2%	-15%	i	20%
S=C(Nc1ccccn1)Nc1ccccc1Cl	0%	-4%	?	16µM*	i	12%
CCC/C(=C1/c2ccccc2C(=O)N1c1ccccc1)c1ccc2[nH]ccc2c1	.	-44%	-3%	14µM*	i	2%
SMILES	Mito fusion yeast	aSyn yeast inh	Glioma ERSR ind	TDP-43 yeast inh	Abeta rescue	A-T KAP1 phos
CC1Sc2ccc(S(=O)(=O)N3CCN(c4ccccc4)CC3)cc2NC1=O (configuration not stated)	5%	8%	-9%	27%	i	5%
COc1ccccc1CC(=O)N1CCN(c2cccc(Cl)c2)CC1	3%	3%	-1%	13µM*	i	-2%
O=C(CSc1nc2c(c(=O)[nH]1)CCCC2)Nc1ccc(Br)cc1	.	.	.	35%	i	.
Cc1ccc(C2CC2C(=O)NNC(=S)Nc2cccc(C)c2)cc1 (configuration not stated)	17%	24%	-3%	?	i	-1%
COc1cc2c(c(OC)c1OC)-c1c(cc3c(c1OC)OCO3)C[C@@H](C)[C@](C)(O)C2	.	.	-4%	.	.	.
CCOC(=O)c1nnc(-c2cccs2)nc1NC(C)C	7%	5%	5%	13µM*	i	-4%
Oc1ccc(-c2nc3ccc4ccccc4c3c3c2CCC3)cc1O	16µM*	-49%	-14%	26%	i	7%
Cc1cccc(C)c1NC(=O)COC(=O)c1cc(=O)c2ccccc2o1	2%	3%	-1%	5%	i	3.5µM*
CC(=O)Oc1ccc(C2(c3ccc(OC(C)=O)cc3)Oc3ccccc3NC2=O)cc1	.	.	-4%	.	.	.
O=C1CSC(=S)N1c1cccc(O)c1	10%	?	-8%	-5%	i	3%
COC(=O)c1ccc(CSc2nnc3ccc4ccccc4n23)cc1	.	.	-4%	35µM*	i	.
CC1Cc2ccccc2N1Cc1cccc([N+](=O)[O-])c1 (configuration not stated)	-4%	-6%	-3%	10%	i	8%
CCCn1c(N2CCC(Cc3ccccc3)CC2)nc2c1c(=O)[nH]c(=O)n2C	?	17%	-4%	22µM*	i	6%
COc1ccc(Cl)cc1Nc1sc(C(=O)c2ccccc2)c(N)c1C(=O)Nc1ccccc1	.	.	17%	6%	i	.
COc1ccc(-c2nc(NC(=O)c3ccco3)sc2C)cc1	.	-7%	6%	0%	i	.
CCOc1cccc2sc(N(Cc3cccnc3)C(=O)c3ccc(C#N)cc3)nc12	.	.	0%	-3%	i	.
O=C(/C=C/c1cccc(F)c1)N1CCc2ccccc21	5%	1%	-2%	14%	i	1%
O=c1cc2c(nn1Cc1cccc([N+](=O)[O-])c1)-c1ccccc1CC2	-1%	2%	-3%	28µM*	i	5%
CCOC(=O)c1ccccc1NC(=O)CN(c1cccc(C)c1C)S(=O)(=O)c1ccccc1	.	.	-2%	8%	i	.
C/C(=N\NC(N)=S)c1ccccc1	0%	-5%	-3%	21%	?	-58%

High-throughput results deposited in PubChem BioAssay by National Center for Advancing Translational Sciences (NCATS).
